# Measurements as given in PubChem BioAssay AID1671193 (National Center for Advancing Translational Sciences (NCATS), 2021).
# Hit rate of the full screen: of about 150,000 compounds, about 180 (0.12%) were called active. Not shown: some 6% with an inconclusive outcome. Shown is part of a subset that was picked to be rich in actives. Values without a mark were called inactive. The call rests on the fitted dose curve; in most records, active means well fitted cell-killing curve with a large enough effect; inconclusive means small, poorly fitted or top-dose-only effect, or effect the other way; inactive means flat fitted curve, though single readings scatter.
# Assay: GF-AFC viability counterscreen for inhibitors of alpha-synuclein gene (SNCA) expression; further: nearly all actives have a fitted effect of over 30% in size
# Settings: HEK-293-SNCA-luc viability, GF-AFC fluorescence, 24 h; series mostly up to 57.1 µM; activity change, negative = cytotoxicity: at the top concentration
# Text: Assay Submitter (PI): Daniel R. Scoles Ph.D.
# Department of Neurology, University of Utah, Salt Lake City, Utah
# Accumulation of alpha-synuclein is a main underlying pathological feature of Parkinson's disease (PD) and alpha-synucleinopathies, for which lowering expression of the alpha-synuclein gene (SNCA) is a potential therapeutic avenue. Using a cell-based luciferase reporter of SNCA expression we performed a quantitative high throughput screen (qHTS) of 155,885 compounds in dose response. The screening assay was generated using genome editing to insert the luciferase gene downstream and in frame of the SNCA gene in HEK-293 cells (1). A viability counterscreen using GF-AFC was used to eliminate cytotoxic and false positive compounds. After in silico analysis (clustering, removal of frequent hitter nuisance chemotypes), inhibitor compounds from the primary screen were selected for follow up and re-tested at 11-doses in the SNCA-luc cells (luciferase and GF-AFC confirmation), and in CMV-luc expressing cell line to flag general transcriptional repressors.
# Described herein are the results of the GF-AFC viability counterscreen for SNCA inhibitors; inactivity (no decrease in fluorescence signal, not cytotoxic) is the desired output for this assay.
# 1. Dansithong, W., Paul, S., Scoles, D. R., Pulst, S. M., and Huynh, D. P. (2015) Generation of SNCA Cell Models Using Zinc Finger Nuclease (ZFN) Technology for Efficient High-Throughput Drug Screening. PLoS ONE 10, e0136930.
# SEQUENCE No. (e.g., 1, 2, 3, etc.); […] (e.g., Cells, Incubation, Reagent, etc.); VALUE; DESCRIPTION
# 1; Cells; 4 uL; Dispense 1500 HEK-293-SNCA-luc cells/well into Greiner 1536-well white / solid bottom tissue culture treated plate. The plate was covered with metal lids with gas-exchange holes.
# 2; Incubate; 24 hours; Incubate at 37C, 5% CO2, 95% RH.
# 3; Compounds; 23 nL; Compounds and controls were transferred via a Kalypsys Pin Tool (Wako USA) equipped with a 1536-slotted pin array. The plate was covered with metal lids with gas-exchange holes.
# 4; Incubate; 24 hours; Incubate at 37C, 5% CO2, 95% RH.
# 5; Dispense; 1 uL; Dispense Gly-Phe-7-amino-4-trifluoromethylcoumarin (GF-AFC, prepared at 125 uM in PBS) was added. The plate was covered with metal lids with gas-exchange holes.
# 6; Incubate; 30 min; Incubate at 37C, 5% CO2.
# 7; Detector; Fluorescence; Measure fluorescence with ViewLux microplate reader (PerkinElmer) equipped with 405/10 excitation and 540/25 emission filters.
# 8; Dispense; 3 uL; Dispense ONE-Glo ([…]) lucifase detection reagent was added to each well. Plates were covered with metal lids with gas-exchange holes.
# 9; Incubate; 15 min; Incubate at room temperature.
# 10; Detector; Luminescence; Measure luminescence with ViewLux microplate reader (PerkinElmer) equipped with clear filters.
# NOTES (numbers refer to sequence above)
# 1; HEK-293-SNCA-luc were cultured and suspended in phenol-red free DMEM (4.5 g/L glucose, 25 mM HEPES, cat #21063 (Thermo)).
# 3; Compounds were added to the assay plate in an 11-point intra plate dose response, 1:3 titration in DMSO with a final concentration range of […]. Vehicle-only plates, with DMSO being pin-transferred to every well, were inserted at the beginning of screening runs to confirm expected assay performance. Activity was normalized to wells containing medium only (-100% activity, full inhibition) and SNCA-luc cells treated with DMSO vehicle control (0% activity), contained on the same plate as test samples.
# 10; Signals were analyzed, and dose-response curves were fit using the Hill equation. Compounds in curve classes -1.1, -1.2, -2.1, -2.2 in the SNCA-luc assay were considered active. Compounds were eliminated from further consideration if also active (curve class -1.1, -1.2, -1.3, -1.4, -2.1, -2.2, -2.3, -2.4) in the GF-AFC cytotoxicity assay.
# Potency means the concentration at half of the fitted maximal effect.
SMILES,"activity change, negative = cytotoxicity",Potency
COCCN(C)Cc1ccc(CC2CCN(C(=O)C3(c4ccc(OC)cc4)CC3)CC2)cc1,-1.65%,
CCc1ccccc1NC(=O)N1CCCC(Cn2c(C)nc3cccnc32)C1 (configuration not stated),0.623%,
CC(C)c1nc(-c2ccc(OC3CCN(C(=O)CCc4nc5ccccc5[nH]4)C3)cc2)no1 (configuration not stated),-18.1%,
CC1=C[C@@H](CNC2CC2)[C@H](C(C)C)C[C@H]1Cc1nnc(-c2ccc(C)cc2)o1,,35.5 µM (active)
Cc1ccc(NC(=O)c2nc(S(=O)(=O)Cc3cccc(C)c3)ncc2Cl)cc1,,28.2 µM (active)
CCSc1ncc(Cl)c(C(=O)Nc2cc(C)ccc2C)n1,-4.44%,
O=C(O)CCNC(=O)Cn1nc2c(cc1=O)CCCC2,3.69%,
CC(CCc1ccccc1)NC(=O)CN1C(=O)NC(c2ccccc2Cl)C2=C1COC2=O (configuration not stated),-0.822%,
COc1ccc(N2CCN(c3nc(C(=O)NC4CCCCCC4)cs3)CC2)cc1,-19.7%,
Cc1ccc(OCc2nc(C3CCN(C(=O)Cc4cccc(F)c4)CC3)no2)cc1,-5.46%,
CCOC(=O)c1cccc(NC(=O)c2ccc3c(c2)N(C)C2CCCCN2C3=O)c1 (configuration not stated),4.91% [at 12.5 µM],
O=C(C1CCN(c2nc(-c3ccccc3)nc3c2CCC3)CC1)N1CCC[C@H]1CO,-13.8%,
COCCC1(NS(C)(=O)=O)CCN(C(=O)c2ccc(OC)nc2OC)CC1,0.208%,
CC(C)C(=O)N1CCC2(CC1)OC(=O)N(Cc1ccccc1F)C2(C)c1ccccc1 (configuration not stated),7.41% [at 87.6 µM],
Cc1ccc(NC(=O)Cn2ccn3nc4c(c3c2=O)CCCCC4)cc1,-18.2%,
O=C(c1ccc(F)cc1)N1CCC(C(=O)N2CCC(c3ccccc3)CC2)CC1,0.64%,
Cc1cccc(-c2nc3ccc(C(=O)N4C(C)CCCC4C)cc3o2)n1 (configuration not stated),4.64% [at 87.6 µM],
O=C(Cc1ccc(F)cc1)N1CCC(n2cc(-c3nc(-c4ccccc4)no3)nn2)CC1,-4.44%,
Cc1nc(N2CCCCC2)ncc1C(=O)N1CCC2(CCCNC2=O)C1 (configuration not stated),23.5%,
COC(=O)N1CCC(C(=O)N2CCC3(CC2)CC(=O)Nc2ccccc2O3)CC1,-2.76%,
O=C(CCc1ccccc1)Nc1ccc([C@@H](O)[C@H]2COCC(=O)N2Cc2ccccc2F)cc1,1.47%,
COc1ccc(S(=O)(=O)N2CCC3(CCC(=O)N(CC4CC4)CC3)CC2)cc1,3.17%,
COc1ccccc1Nc1ccnc(N2CCC(C(=O)NCc3cccc(Cl)c3)CC2)n1,-6.27%,
COc1ccccc1-c1nc(C(=O)NCc2cccs2)n2ccncc12,28.7%,

SMILES,"activity change, negative = cytotoxicity",Potency
FC(F)(F)c1ccc(CN2CCCC3(CC(c4ccccc4)=NO3)C2)cc1 (configuration not stated),-1.62%,
CCOc1ccc(CC(=O)N2CCC(C3CCN(C(=O)NC)CC3)C2)cc1 (configuration not stated),6.55% [at 12.5 µM],
COc1ccc(NC(=O)c2nc3sccn3c2-c2cccnc2)cc1,-12.6% [at 87.6 µM],
Cc1ccc(F)cc1S(=O)(=O)N1CCC(OC2CCN(Cc3ccccc3)CC2)CC1,0.655%,
O=C1Nc2ccccc2CC12CCCN2Cc1ccccc1 (configuration not stated),-8.5% [at 87.6 µM],
COCCN1C(=O)CS(=O)(=O)C12CCN(C(=O)c1ccc(C)s1)CC2,20%,
COc1ccc2cc(CN3CCNC(=O)C3C)c(-c3cccs3)nc2c1 (configuration not stated),-3.98%,
COc1ccccc1CN1C(=O)COC[C@@H]1[C@H](O)c1ccc(NC(=O)c2ccc(C#N)cc2)cc1,-0.083%,
COc1ccc(CC(=O)N2CC[C@@H](CC(=O)O)[C@@H](CCN3CCNCC3)C2)cc1,6.71% [at 87.6 µM],
O=C(Nc1cc(-c2cccnc2)nn1-c1ccccc1)c1ccccc1F,-11.9%,
COc1ccc(NC(=O)N2CCCC(Cc3noc(-c4ccccc4)n3)C2)cc1 (configuration not stated),-21.5%,
CCOC(=O)C1CCCN(C(=O)c2c(C)oc3c2CN(Cc2ccc(C)cc2)CC3)C1 (configuration not stated),1.84%,
Cc1ccc(-c2noc([C@@H]3Cc4nc[nH]c4CN3Cc3cccc(C#N)c3)n2)cc1,-20.9% [at 87.6 µM],
Cc1cccc(OCC2CCCN(c3ncncn3)C2)c1 (configuration not stated),2.2%,
CCCCS(=O)(=O)c1oc(-c2cccs2)nc1S(=O)(=O)c1ccccc1,,12.6 µM (active)
Cc1cccc(C(=O)N2CCC(OC3CCN(Cc4ccccc4)CC3)CC2)c1,-20.7%,
CN(C)C[C@@H]1CN(Cc2cccnc2)C[C@H]1NC(=O)Cc1cccc(F)c1,17.1%,
CSc1oc(-c2cccs2)nc1S(=O)(=O)c1ccc(Br)cc1,1.94%,
COCCOC1CN(C2CCN(S(=O)(=O)c3cccs3)CC2)C12CCCCC2 (configuration not stated),3.82%,
CCc1cccc(NC(=O)N2[C@@H]3CC[C@H]2CC(NC(=O)c2ccc(F)cc2)C3)c1 (some centres not stated),-25.3%,
O=C(NCc1ccccc1)[C@@H]1Cc2nc[nH]c2CN1Cc1cccc(OC(F)(F)F)c1,-8.21% [at 87.6 µM],
OC1CN(Cc2ccccc2)CCN(C2CCN(c3ccccc3F)CC2)C1 (configuration not stated),4.08%,
CC(C)Cn1c(=O)c(C(=O)NCc2ccccc2Cl)nc2cccnc21,-0.216%,
